Rpn11 block: blocks the human proteasome subunit Rpn11; human 26S proteasome, Ub4-pepOG fluorescence polarization; 20S core pre-blocked with epoxomicin; inhibition, % at 20 µM; 0.59% of 360,000 active;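 active = inhibition at 20 µM, scaled to each plate's controls, above about 33%, limit read from the data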
PP1 inh: counter-screen for PP5 inhibitors: inhibitors of human PP1-alpha; P62136; AID 2235; purified PP1alpha, OMFP fluorescence; 0.9% of 320,000 active; inhibition, % at 6.7 µM;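 active = inhibition above the mean inhibition of all tested compounds plus 3 SD, computed separately for each screening campaign, cut at about 15% in these data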
PREPL inh: inhibitors of human prolyl oligopeptidase-like enzyme PREPL; Q4J6C6; recombinant PREPL, fluorescence polarization activity-based probe; inhibition, % at 5.96 µM; 0.68% of 320,000 active; AID 2751; in the data active = inhibition above about 43%;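 also: 0% = enzyme with DMSO and 100% = wells lacking enzyme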
NadD block: NadD (S. aureus) enzyme inhibition | purified NadD enzyme, colorimetric absorbance read-out | inhibition, % at 20 µM | 0.78% of 360,000 active; in the data active = inhibition above about 26%
PP5 primary: inhibitors of human protein phosphatase 5 (PP5); purified PP5c, OMFP substrate fluorescence; inhibition, % at 6.7 µM; P53041; 0.18% of 320,000 active;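 active = inhibition above the campaign's mean inhibition across all tested compounds plus 3 SD, cut at about 9.5% in these data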;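 also: 0% = DMSO only and 100% = 100 µM cantharidin control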
Target sequence (P53041 whole entry, looked up): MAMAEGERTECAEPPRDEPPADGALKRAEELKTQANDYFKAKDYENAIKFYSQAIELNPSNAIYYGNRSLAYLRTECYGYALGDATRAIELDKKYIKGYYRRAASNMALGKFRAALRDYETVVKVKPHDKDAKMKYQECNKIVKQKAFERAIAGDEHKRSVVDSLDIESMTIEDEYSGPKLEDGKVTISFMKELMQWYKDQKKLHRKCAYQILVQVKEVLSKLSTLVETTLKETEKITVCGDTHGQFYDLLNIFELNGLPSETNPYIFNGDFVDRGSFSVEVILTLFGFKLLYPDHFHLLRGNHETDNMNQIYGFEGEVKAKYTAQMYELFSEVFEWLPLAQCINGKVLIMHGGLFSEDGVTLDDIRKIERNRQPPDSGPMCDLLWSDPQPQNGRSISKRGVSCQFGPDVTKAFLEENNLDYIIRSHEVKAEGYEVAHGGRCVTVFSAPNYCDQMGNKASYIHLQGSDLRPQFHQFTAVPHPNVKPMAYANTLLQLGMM
NadD inh conf: NadD (S. aureus) inhibition, single concentration confirmation; shares compounds with NadD block; purified S. aureus NadD, colorimetric enzyme assay; inhibition, % at 20 µM; 13% of 2,000 active; in the data active = inhibition mostly above about 42%, no sharp cut-off; inactive = mostly below about 42%
Starred values were filed as active, the others as inactive; . = not tested or not shown. Hits are enriched below; roughly 2.4% of the tested compounds scored in any of these assays.

SMILES	Rpn11 block	PP1 inh	PREPL inh	NadD block	PP5 primary	NadD inh conf
Cn1ncc(Cl)c1C(=O)N1CCC(Cc2ccccc2)CC1	-23	-2	3	-5	3	.
CCc1nnc(NC(=O)c2cccc(S(=O)(=O)N3CCN(c4ccccc4)CC3)c2)s1	8	10	-9	15	3	.
CCOc1ccccc1Nc1nc(-c2sc(NC(=O)c3ccco3)nc2C)cs1	19	2	5	31*	2	24
C[C@H](NC(=O)[C@@H]1Cc2ccccc2CN1)C(=O)NC1CCCC1	-11	-2	-4	3	1	.
Cc1ccc(NC(=O)C(C)OC(=O)c2cc(=O)[nH]c3ccccc23)cc1S(=O)(=O)N1CCOCC1 (stereo not drawn)	10	.	.	35*	.	41
Cc1ccnc(NS(=O)(=O)c2ccc(N3C(=O)c4c(Cl)c(Cl)c(Cl)c(Cl)c4C3=O)cc2)n1	6	-5	3	34*	-3	6
CCc1ccc2c(CN3CCc4ccccc43)cc(=O)oc2c1	-10	9	36	14	-2	.
COc1ccc(-c2cc(C(=O)Nc3cccc(S(=O)(=O)NCc4ccco4)c3)c3ccccc3n2)cc1OC	13	4	-13	58*	3	45*
O=[N+]([O-])c1ccc(NN=Cc2ccccc2O)nc1	3	.	.	-1	.	.
CCC(=O)Nc1cccc(-c2cc3ccccc3oc2=O)c1	2	0	-17	-3	-1	.
CC(C)n1c(-c2ccc(C(C)(C)C)cc2)n[nH]c1=S	-4	2	1	29*	2	12
CC(C)C[C@@H](CN1CCC[C@H]1CN1C(=O)C(=O)NC[C@@H]1Cc1ccccc1)N1C[C@H](Cc2ccccc2)N(CC2CCCCC2)C(=O)C1=O	.	.	.	33*	.	29
C#CCOCCOCCOCCNc1nc(N2CCOCC2)nc(N2CCN(C(=O)[C@H](CCCN=C(N)N)n3cc(C(N)[C@@H](C)CC)nn3)CC2)n1 (stereo partly drawn)	5	.	13	-7	.	.
CCN(CC)CCCn1c(SCC(=O)Nc2cccc(F)c2)nnc1-c1ccoc1C	-4	-2	13	-4	2	.
COc1cccc(/C=C/C(=O)OCC(=O)Nc2nnc(-c3ccccc3)o2)c1OC	5	.	.	6	.	.
Cn1c(NC(=O)c2ccco2)c(-c2ccccc2)c(=O)c2ccccc21	1	0	2	-2	-1	.
COc1cc2c(cc1NC(=O)c1cc(-c3ccncc3)nc3ccccc13)oc1ccccc12	29	15*	6	48*	1	5
CC(C)COC(=O)C(C#N)c1nc2ccccc2nc1N1CCN(Cc2ccc3c(c2)OCO3)CC1 (stereo not drawn)	5	3	-3	31*	3	9
COc1cc(C(=O)NC(=S)Nc2ccc3oc(=O)ccc3c2)cc(OC)c1OC	7	-1	1	2	1	.
Cc1ccc(S(=O)(=O)NCCn2nc(C)nc2C)cc1	2	-2	-3	-6	-1	.
COc1c(C(O)CC(C)C)ccc2c1C(=O)OCc1cc(C)cc(O)c1O2 (stereo not drawn)	-3	-5	-4	92*	5	-2
COc1cccc(CN(C)C(=O)Nc2cccc(C(F)(F)F)c2)c1OC	2	3	-3	-5	2	.
Nc1cccc2c(=O)c3ccccc3[nH]c12	-6	16*	13	29*	2	-3
COCCNC(=O)C1(C)CCCN(Cc2csc(-c3ccc(Cl)cc3)n2)C1 (stereo not drawn)	-2	.	.	-8	.	.
COc1ccc(S(=O)(=O)N2CCC(C(=O)NCc3cccnc3)CC2)cc1Cl	8	3	-1	-4	1	.
SMILES	Rpn11 block	PP1 inh	PREPL inh	NadD block	PP5 primary	NadD inh conf
FC(F)(F)c1cc(Cl)c2nc(-c3ccccc3)c(Cc3cccc(Cl)c3)n2c1	.	.	.	11	.	.
CCC1=C([N+](=O)[O-])C(c2ccc3c(c2)OCO3)NC(=O)N1 (stereo not drawn)	2	-1	-3	-5	2	.
O=C(C[C@H]1C[C@H](C(=O)N2CCCCC2)[C@@]2(CCc3ccccc3)c3[nH]c4ccc(Cl)cc4c3CCN2C1=O)NCCCn1ccnc1	14	.	.	31*	.	1
O=c1[nH]c(C2CCN(S(=O)(=O)c3ccc4c(c3)OCCO4)CC2)nc2c1nnn2Cc1ccccc1F	2	5	5	34*	3	27
CC1Cc2ccccc2N1C(=O)CSc1nc2cc3c(cc2cc1C#N)OCO3 (stereo not drawn)	34	3	-15	35*	2	3
O=C(Nc1ccc(S(=O)(=O)Nc2nccs2)cc1)c1cccc(N2C(=O)c3ccccc3C2=O)c1	30	-1	5	39*	-2	58*
Cc1ccc(/C=C2/SC(=S)N(CCCC(=O)Nc3ccc(O)cc3)C2=O)cc1	-10	.	.	2	.	.
CCCn1c2ccccc2c2cnn(CC(=O)NCCOC)c(=O)c21	-6	.	.	-7	.	.
Cc1ccc(-c2cccc(C3CC=CC4C3C(=O)N(Cc3ccccc3)C4c3ccc4ccccc4c3)c2)cc1 (stereo not drawn)	7	10	-12	34*	3	4
COc1ccc(C(=O)NNC(=S)NC(=O)c2cc(-c3ccccc3)nc3ccccc23)cc1	22	-2	10	49*	1	68*
CC(=O)c1c(C)[nH]c(C(=O)OC(C)C(=O)Nc2ccc(C)c(S(=O)(=O)N3CCOCC3)c2)c1C (stereo not drawn)	0	0	0	0	-1	.
Cc1csc(=Nc2c(C)n(C)n(-c3ccccc3)c2=O)n1-c1ccccc1	3	-6	2	-1	1	.
COc1ccccc1Cc1c(-c2ccc(C#N)cc2)nc2c(Cl)cc(C(F)(F)F)cn12	.	.	.	18	.	.
Cc1cc2oc(=O)cc(CN3CCc4ccccc43)c2cc1Cl	1	8	20	32*	1	3
Cc1ccc(-c2ccc(CCC(=O)O)n2CC2CCCO2)cc1 (stereo not drawn)	7	3	1	-6	4	.
O=[N+]([O-])c1cc(S(=O)(=O)Nc2ccc(Cl)cc2)ccc1N/N=C/c1ccncc1	1	-5	14	47*	0	24
COc1ccc(NC(=O)CN(C)C(=O)c2cn(-c3ccccc3)nc2-c2cccnc2)cc1	1	-4	13	0	-2	.
Cn1c(-c2ccccc2)c(Sc2ccccc2)c2cc(-c3ccc4[nH]ccc4c3)ccc21	.	.	.	23	.	.
CCCc1nc2oc3ccccc3c(=O)c2c(=O)n1-c1ccc(C)cc1	0	0	2	3	-3	.

Assay outcomes (PubChem)
